Reference: the supplement of paper PMC12669032
Unmarked numbers belong to inactive results.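 The calls were made as follows: active = AUC reduced over 20% with Padj below 0.05 in at least 2 of 3 replicates; inactive = otherwise.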

Tests used:
Experiment in all cases: growth AUC relative to DMSO control (median of replicates) (fraction); higher = more growth (less inhibition), active = hit call of the paper
Conditions in all cases: 20 µM; 24 h
[1] = test system: Akkermansia muciniphila
How it was run: (§1)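 OD600 was recorded every hour for 24 h in anaerobic monocultures of gut bacteria kept at 37 °C in mGAM, seeded at OD600 0.05 and given 20 µM compound in 1% DMSO. The area under each growth curve was scaled to the plate median of solvent-only wells, or to row and column medians for the industrial chemical plate. Before this step, the minimum OD was set to 0. Reported values are medians of three biological replicates run on separate days.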

[2] = test system: Bacteroides caccae
How it was run: as §1

[3] = test system: Bacteroides clarus
How it was run: as §1

[4] = test system: Bacteroides dorei
How it was run: as §1

[5] = test system: Bacteroides stercoris
How it was run: as §1

[6] = test system: Bacteroides thetaiotaomicron
How it was run: as §1

[7] = test system: Bacteroides uniformis
How it was run: as §1

[8] = test system: Bifidobacterium longum subsp. longum
How it was run: as §1

[9] = test system: Clostridium difficile
How it was run: as §1

[10] = test system: Collinsella aerofaciens
How it was run: as §1

[11] = test system: Coprococcus comes
How it was run: as §1

[12] = test system: Escherichia coli ED1a
How it was run: as §1

[13] = test system: Escherichia coli IAI1
How it was run: as §1

[14] = test system: Eubacterium rectale
How it was run: as §1

[15] = test system: Fusobacterium nucleatum subsp. animalis
How it was run: as §1

[16] = test system: Lactobacillus gasseri
How it was run: as §1

[17] = test system: Lactobacillus paracasei
How it was run: as §1

[18] = test system: Odoribacter splanchnicus
How it was run: as §1

[19] = test system: Parabacteroides distasonis
How it was run: as §1

[20] = test system: Parabacteroides merdae
How it was run: as §1

Row | Compound | growth AUC [1] | growth AUC [2] | growth AUC [3] | growth AUC [4] | growth AUC [5] | growth AUC [6] | growth AUC [7] | growth AUC [8] | growth AUC [9] | growth AUC [10] | growth AUC [11] | growth AUC [12] | growth AUC [13] | growth AUC [14] | growth AUC [15] | growth AUC [16] | growth AUC [17] | growth AUC [18] | growth AUC [19] | growth AUC [20]
1 | CNC(=O)Oc1ccc(N(C)C)c(C)c1 | 1.05 | 0.855 | 1.01 | 0.983 | 1.41 | 0.994 | 1 | 0.979 | 0.99 | 0.932 | 0.992 | 1 | 1.01 | 1.06 | 1.08 | 0.909 | 1 | 0.861 | 0.977 | 0.986
2 | Fc1ccc(C2(Cn3cncn3)OC2c2ccccc2Cl)cc1 (stereo not given) | 0.955 | 1.01 | 0.93 | 0.956 | 1.02 | 0.941 | 0.953 | 0.935 | 0.995 | 0.99 | 0.969 | 1.02 | 1.01 | 0.72 (active) | 0.95 | 0.996 | 0.942 | 0.864 | 0.968 | 0.933
3 | CCC(C)n1c(=O)[nH]c(C)c(Br)c1=O (stereo not given) | 1.12 | 0.833 | 0.99 | 0.952 | 1.13 | 0.911 | 0.775 (active) | 1.02 | 0.945 | 0.96 | 1.02 | 0.979 | 0.94 | 1.07 | 1.01 | 0.869 | 1.03 | 0.461 | 0.926 | 0.891
4 | Clc1cccc(C(Cl)(Cl)Cl)n1 | 1.16 | 1.01 | 1.01 | 0.948 | 1.03 | 1.02 | 0.961 | 1.06 | 1.01 | 0.974 | 1.02 | 0.974 | 0.976 | 1.05 | 1.01 | 0.889 | 1.01 | 0.964 | 1 | 0.967
5 | CCOP(=O)(Sc1ccccc1)Sc1ccccc1 | 1.16 | 0.985 | 0.895 | 0.927 | 0.795 | 0.932 | 0.881 | 1.02 | 0.984 | 1.03 | 1.02 | 0.995 | 0.982 | 1.13 | 1.08 | 0.957 | 0.953 | 0.965 | 0.649 (active) | 0.934
6 | C=C(C)CN(CC)c1c([N+](=O)[O-])cc(C(F)(F)F)cc1[N+](=O)[O-] | 0.843 | 1.02 | 0.965 | 1.02 | 0.926 | 0.998 | 0.968 | 0.933 | 1.04 | 1 | 0.985 | 0.921 | 0.968 | 0.921 | 0.912 | 1.03 | 1.14 | 1.01 | 1.02 | 1.01
7 | Nc1nc(N)nc(NC2CC2)n1 | 0.99 | 0.989 | 1.02 | 1.01 | 1.04 | 1 | 0.991 | 1.01 | 1.02 | 0.999 | 1 | 0.982 | 0.986 | 1.04 | 1.04 | 0.877 | 0.959 | 1.04 | 1.03 | 1
8 | CCOP(=S)(OCC)SCS(=O)(=O)CC | 1.08 | 0.96 | 1.01 | 0.977 | 1.09 | 0.996 | 0.984 | 0.951 | 1.01 | 1.02 | 1.02 | 1.01 | 0.992 | 1.07 | 1.14 | 0.95 | 0.967 | 0.993 | 0.999 | 0.974
9 | CCCOP(=S)(OCCC)SCC(=O)N1CCCCC1C (stereo not given) | 0.978 | 0.956 | 0.953 | 0.968 | 0.892 | 0.873 | 0.9 | 1.06 | 1.02 | 1.06 | 0.943 | 0.985 | 1 | 1 | 1.08 | 0.891 | 1.02 | 1.01 | 0.676 (active) | 0.955
10 | Nc1cnn(-c2ccccc2)c(=O)c1Cl | 0.895 | 1.01 | 0.992 | 0.995 | 1.12 | 1.01 | 0.997 | 0.936 | 1.03 | 1 | 1.02 | 1.03 | 1 | 1.03 | 1.05 | 1.07 | 1.07 | 0.949 | 0.996 | 0.997
11 | COC(=O)Nc1nc2ccccc2[nH]1 | 0.927 | 1.01 | 0.991 | 1.01 | 0.957 | 1.04 | 0.988 | 1.01 | 1.06 | 1.03 | 1.05 | 1.04 | 1.01 | 0.854 | 1.03 | 1.14 | 0.862 | 0.997 | 1.03 | 0.981
12 | CNc1nc(C)c(C)c(OC(=O)N(C)C)n1 | 0.975 | 0.99 | 0.953 | 1.02 | 0.963 | 0.986 | 1.04 | 1.04 | 0.987 | 0.994 | 0.998 | 1.01 | 0.957 | 1.05 | 1.09 | 1.03 | 0.971 | 0.985 | 1.01 | 0.998
13 | CN(C)C(=S)[S-].CN(C)C(=S)[S-].[Zn+2] | 0.76 | 0.876 | 0.965 | 0.857 | 0.799 (active) | 0.694 (active) | 0.819 | 0.884 | 0.945 | 0.969 | 0.834 | 0.953 | 0.906 | 0.563 (active) | 0.993 | 0.976 | 0.966 | 0.384 (active) | 0.954 | 0.699 (active)
14 | COc1cc(C)c(C(=O)c2c(OC)ccc(Br)c2C)c(OC)c1OC | 1.05 | 1 | 0.959 | 0.992 | 0.958 | 0.951 | 0.91 | 0.885 | 1.03 | 0.956 | 1.04 | 1.01 | 0.971 | 1.02 | 1.01 | 0.709 | 1.03 | 1.05 | 0.528 (active) | 1.01
15 | O=C(O)COc1ccccc1 | 0.969 | 0.918 | 0.989 | 0.944 | 1.05 | 1.02 | 1 | 1.11 | 0.988 | 0.885 | 0.999 | 0.981 | 1 | 1 | 1.01 | 1.03 | 0.753 | 1.03 | 1 | 0.959
16 | O=c1[nH]c(Cl)c(Cl)cc1Cl | 0.98 | 1.04 | 0.967 | 0.991 | 1.05 | 1.11 | 0.978 | 0.981 | 0.95 | 1.01 | 0.998 | 0.952 | 0.983 | 0.991 | 1.04 | 0.928 | 0.984 | 0.942 | 0.921 | 1.01
17 | COC(=O)C(C)Oc1ccc(Oc2ccc(Cl)cc2Cl)cc1 (stereo not given) | 0.924 | 0.963 | 0.951 | 1.04 | 0.795 | 0.986 | 0.963 | 0.919 | 1.01 | 0.958 | 0.97 | 0.99 | 0.993 | 1.12 | 0.953 | 1.06 | 0.999 | 1 | 0.973 | 0.96
